# Measured values from article PMC4336329 (PLoS ONE, 2015).
# The whole screen tested about 310,000 compounds, of which about 14,000 (4.5%) showed an effect of 50% or more. Effects have a minus sign here. Many of the other results were omitted from the sample, so strong results are more common in it than they were.
# Target: human ether-à-go-go-related gene (hERG) potassium channel (human, UniProt Q12809)
# Assay: primary screen, population patch clamp on CHO cells stably expressing hERG; higher = less effect of the substance
# 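Note: peak tail current of the secondary pulse compared with the same well before compound.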
# Chain of human ether-à-go-go-related gene (hERG) potassium channel (Q12809 whole entry, looked up): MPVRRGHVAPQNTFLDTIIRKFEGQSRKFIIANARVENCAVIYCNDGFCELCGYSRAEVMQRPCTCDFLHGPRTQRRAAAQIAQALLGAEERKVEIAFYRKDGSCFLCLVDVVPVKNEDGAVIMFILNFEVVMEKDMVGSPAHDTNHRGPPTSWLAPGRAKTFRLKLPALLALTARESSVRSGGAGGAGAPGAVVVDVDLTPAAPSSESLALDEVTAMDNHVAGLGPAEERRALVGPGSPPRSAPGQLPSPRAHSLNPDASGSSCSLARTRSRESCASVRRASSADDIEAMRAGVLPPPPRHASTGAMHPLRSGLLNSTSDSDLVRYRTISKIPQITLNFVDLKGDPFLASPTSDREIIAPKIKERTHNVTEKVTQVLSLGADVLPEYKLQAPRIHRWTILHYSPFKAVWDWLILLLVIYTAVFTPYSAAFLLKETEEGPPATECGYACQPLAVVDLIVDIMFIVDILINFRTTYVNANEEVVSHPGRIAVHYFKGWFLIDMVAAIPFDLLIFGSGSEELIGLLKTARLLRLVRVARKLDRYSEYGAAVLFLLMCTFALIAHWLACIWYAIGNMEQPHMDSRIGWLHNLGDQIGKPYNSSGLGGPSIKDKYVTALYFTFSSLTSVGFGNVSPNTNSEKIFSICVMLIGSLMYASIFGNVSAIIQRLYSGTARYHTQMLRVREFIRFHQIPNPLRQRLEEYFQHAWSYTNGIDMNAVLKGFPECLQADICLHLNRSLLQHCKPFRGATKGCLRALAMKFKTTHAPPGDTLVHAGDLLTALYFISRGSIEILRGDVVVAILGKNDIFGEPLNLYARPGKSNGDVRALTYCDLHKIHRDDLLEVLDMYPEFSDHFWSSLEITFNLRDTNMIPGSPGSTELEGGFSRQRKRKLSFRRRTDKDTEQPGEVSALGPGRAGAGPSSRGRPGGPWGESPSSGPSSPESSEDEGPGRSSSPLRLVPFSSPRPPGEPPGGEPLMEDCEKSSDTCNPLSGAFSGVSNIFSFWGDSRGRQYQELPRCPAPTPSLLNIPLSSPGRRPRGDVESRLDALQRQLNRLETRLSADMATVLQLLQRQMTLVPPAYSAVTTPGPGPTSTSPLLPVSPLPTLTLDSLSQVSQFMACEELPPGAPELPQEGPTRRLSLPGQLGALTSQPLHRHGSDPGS
row,SMILES,"hERG current change (%, negative = inhibition) at 10uM"
1,CN1CCN(c2ccc(S(=O)(=O)N3CCOCC3)cc2NC(=O)CCc2ccccc2)CC1,-8.75%
2,O=C(c1cccc(C(F)(F)F)c1)C1CCCN(C(=O)C2CCOCC2)C1 (centres unmarked),-51.3%
3,Cc1cc(C)c2nc(N(CCN(C)C)C(=O)/C=C/c3cccs3)sc2c1.Cl,17.9%
4,C=CCn1c(SCC#N)nc2sc(CC)cc2c1=O,-16.5%
5,Cc1ccc(NC(=O)CSc2nnc(C3COc4ccccc4O3)o2)c(Cl)c1 (centres unmarked),12.5%
6,CCCCN(C(=O)c1ccc(Cl)cc1)C1CC2CCC(C1)N2C.Cl (centres unmarked),-47.4%
7,Cc1csc(N2CCCC2c2nc3cc(Cl)c(N4CCCCC4)cc3n2CCOCCO)n1 (centres unmarked),-47.3%
8,CC(C)(C)c1ccc(-c2noc(CCC(N)=O)n2)cc1,-11%
9,CCOc1ccc(-n2ccc(=O)c(C(=O)Nc3ccc(S(=O)(=O)Nc4ncccn4)cc3)n2)cc1,7.22%
10,Cc1c(NC(=O)COc2c(F)c(F)c(F)c(F)c2F)c(=O)n(-c2ccccc2)n1C,0.328%
11,Cc1ccc2oc(C(=O)NCCC3CCCCO3)c(C)c2c1 (centres unmarked),-11.5%
12,Cc1nn(C(C)(C)C)c(C)c1/C=N/OC(=O)Nc1ccc(Cl)c(Cl)c1,1.85%
13,CCc1nnc(NC(=O)CN2CCN(C(=O)c3ccccc3)CC2)s1,14.7%
14,c1ccc(N2CCN(Cc3ccnc4ccccc34)CC2)cc1,-0.764%
15,CCc1ccc(CN2CCCC(CNS(=O)(=O)c3ccc(OC)cc3)C2)cc1 (centres unmarked),-69.8%
16,CCn1c2ccccc2c2cc(N=C3SC(CC(=O)Nc4ccccc4OC)C(=O)N3CCOC)ccc21 (centres unmarked),-3.75%
17,Cc1ccc2c(CN3CCN(S(=O)(=O)/C=C/c4ccccc4)CC3)cc(=O)oc2c1,-72.4%
18,CSc1ccccc1C(=O)N1CCC2(CC1)CC(=O)c1ccccc1O2,-61%
19,O=C(CSCc1ccccn1)Nc1ccccc1,1.85%
20,CCCN(CCC)CCCNC(=S)Nc1ccc2nc3n(c(=O)c2c1)CCCCC3,6.36%
21,COC(=O)c1ccc(NC(=O)COc2ccc(S(=O)(=O)N3CCCCC3)cc2)cc1,-9.57%
22,COc1ccc(Cn2cnc3c(N)c(C)c(C)cc32)cc1,5.13%
23,c1ccc(-c2noc(CC3CCCCC3)n2)nc1,6.32%
24,Cc1cccc(N2CCN(S(=O)(=O)c3cc(-c4cc(C)no4)ccc3C)CC2C)c1 (centres unmarked),18.9%

row,SMILES,"hERG current change (%, negative = inhibition) at 10uM"
1,O=C(COc1ccccc1)N1CCN(S(=O)(=O)c2cccc([N+](=O)[O-])c2)CC1,-47.3%
2,CCCOc1ccc(C(=O)N2CCN(c3ccc(N)cc3Cl)CC2)cc1,-31.7%
3,O=c1oc2cc(Br)ccc2n1Cc1ccccc1,18.6%
4,Cc1ccc(N(CC(=O)Nc2ccc(F)cc2)S(=O)(=O)N2CCCC2)cc1,-27.1%
5,Cc1ccc(-c2ccc(=O)n(CCC(=O)N3CCN(c4ccccc4)CC3)n2)cc1,-49.1%
6,CN1CCN(c2ccc(Cl)cc2NC(=O)CC2OC(=O)c3ccccc32)CC1 (centres unmarked),-74.5%
7,O=C(C1=C[C@@H](c2ccc(C(F)(F)F)cc2)C[C@@H](OCCCCO)O1)N1CCN(Cc2ccc3c(c2)OCO3)CC1,-68.8%
8,O=[N+]([O-])c1ccc(N2CCN(c3ccccc3Cl)CC2)cn1,-34.3%
9,Cn1c(=O)c2c(nc(N3CCc4ccccc4C3)n2C)n(C)c1=O,7.62%
10,CN1CCN(Cc2cc(=O)oc3cc4c(cc23)CCC4)CC1,-8.2%
11,COc1ccc(CCN(C)C(=O)CSc2nnc(-c3ccco3)o2)cc1OC,-21.3%
12,Fc1ccc(/C=N/c2c(-c3ccc(F)cc3)nc3n2CCS3)cc1,-4.46%
13,Cc1cc2nc(-c3ccc(SCC(=O)N4CCN(C(=O)c5ccco5)CC4)nc3)[nH]c2cc1C,2.64%
14,O=C(COc1ccc2c(c1)C(=O)CC1(CCCCC1)O2)NCc1ccccn1,-33.9%
15,COC(=O)C1CCN(C(=O)COc2ccc(N(C)S(=O)(=O)c3ccc(C)cc3)cc2)CC1,-33.8%
16,CCc1ccc(NC(=O)CC2C(=O)NCCN2C(=O)c2ccc(F)cc2)cc1 (centres unmarked),-55.4%
17,COc1cccc(CN2CCC(C(=O)N3CCN(c4ccccc4F)CC3)CC2)c1OC.O=C(O)C(=O)O,-10.2%
18,O=c1c2cc([N+](=O)[O-])cc([N+](=O)[O-])c2[nH]n1-c1ccccc1,17.2%
19,COc1cccc(Nc2nc(-c3cccs3)nc3ccccc23)c1,9.19%
20,CCN1CCN(c2cc(C)c3cc(NC(=S)N(CC)CC)ccc3n2)CC1,-43.9%
21,CCCn1cc(CN2CCC(n3nccc3NC(=O)c3ccccc3)CC2)c(C)n1,-11%
22,O=S(=O)(c1ccccc1)c1nc(-c2ccco2)oc1NCCCn1ccnc1,-65.6%
23,CCCCOc1ccc(NS(=O)(=O)c2ccc(-n3cnnn3)cc2)cc1,-3.42%
